PubChem BioAssay AID1159580 (chemical genetic matrix, 2015)
“And” between values parts separate entries of the source, which are not always exact repeats. Equal values may be shown once. The whole screen tested about 5,500 compounds, of which about 2,000 (36%) were called active. Roughly 18% stayed inconclusive and do not appear here. No stated cut-off is given here; in the data, active means normalized growth mostly below about 0.91 (no sharp cut-off); inconclusive means no clear call, values can overlap the other calls; inactive means mostly above about 0.92. Some of the results follow.

Assay: chemical genetic growth profiling, strain panel (AID 1159580);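 further: tested at 20 µM; growth read once vehicle control cultures reached saturation at 30 °C; 1 = growth at the plate median or of vehicle wells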
Conditions: S. cerevisiae deletion strains, growth OD

Measured: normalized growth

C=CCc1ccccc1OCC(O)CNC(C)C (stereo not given)
inactive: locus YAL013W, strain DEP1, stronger effect = lower value 1 and 0.978 | locus YAL021C, strain ccr4, stronger effect = lower value 1 | locus YAL026C, strain drs2, stronger effect = lower value 1 | locus YAL030W, strain snc1, stronger effect = lower value 0.995 | locus YAL040C, strain CLN3, stronger effect = lower value 0.974 | locus YBL061C, strain skt5, stronger effect = lower value 1 | locus YBR009C, strain hhf1, stronger effect = lower value 0.971 | locus YBR021W, strain FUR4, stronger effect = lower value 0.998 | locus YBR023C, strain chs3, stronger effect = lower value 1 | locus YBR171W, strain sec66, stronger effect = lower value 0.99 | locus YBR229C, strain ROT2, stronger effect = lower value 1 | locus YBR231C, strain swc5, stronger effect = lower value 0.987 | locus YBR279W, strain paf1, stronger effect = lower value 1 | locus YCL011C, strain gbp2, stronger effect = lower value 0.998 | locus YCL016C, strain dcc1, stronger effect = lower value 0.993 | locus YCL029C, strain bik1, stronger effect = lower value 1.02 | locus YCL061C, strain MRC1 (second series), stronger effect = lower value 1 | locus YCL061C, strain MRC1, stronger effect = lower value 0.999 | locus YCL069W, strain vba3, stronger effect = lower value 0.994 | locus YCR088W, strain abp1, stronger effect = lower value 0.992 | locus YDL005C, strain med2, stronger effect = lower value 0.995 | locus YDL035C, strain GPR1, stronger effect = lower value 0.991 | locus YDL040C, strain nat1, stronger effect = lower value 0.995 | locus YDL074C, strain BRE1, stronger effect = lower value 1.01 | locus YDL101C, strain DUN1, stronger effect = lower value 1.01 | locus YDL134C, strain PPH21, stronger effect = lower value 1.01 | locus YDL185W, strain tfp1, stronger effect = lower value 1 | locus YDL192W, strain arf1, stronger effect = lower value 1.02 | locus YDR001C, strain nth1, stronger effect = lower value 1 | locus YDR069C, strain doa4, stronger effect = lower value 0.979 | locus YDR101C, strain arx1, stronger effect = lower value 1.01 | locus YDR137W, strain rgp1, stronger effect = lower value 0.998 | locus YDR150W, strain NUM1, stronger effect = lower value 1 and 1.02 | locus YDR159W, strain sac3, stronger effect = lower value 0.993 | locus YDR162C, strain NBP2, stronger effect = lower value 1 | locus YDR195W, strain ref2 0.913 | locus YDR297W, strain sur2, stronger effect = lower value 1 | locus YDR318W, strain mcm21, stronger effect = lower value 1.01 | locus YDR334W, strain swr1, stronger effect = lower value 0.997 | locus YDR335W, strain msn5, stronger effect = lower value 1 | locus YDR363W, strain ESC2, stronger effect = lower value 0.973 | locus YDR388W, stronger effect = lower value 1 | locus YDR392W, strain spt3, stronger effect = lower value 0.86 | locus YDR502C, strain sam2, stronger effect = lower value 1.01 | locus YEL003W, strain gim4, stronger effect = lower value 0.992 | locus YEL037C, strain rad23, stronger effect = lower value 0.997 | locus YEL061C, strain CIN8 (second series), stronger effect = lower value 1 | locus YEL061C, strain CIN8, stronger effect = lower value 1 | locus YER002W, strain NOP16, stronger effect = lower value 0.975 | locus YER015W, strain faa2, stronger effect = lower value 0.995 | locus YER016W, strain bim1, stronger effect = lower value 0.985 | locus YER110C, stronger effect = lower value 1.02 | locus YER111C, strain swi4, stronger effect = lower value 0.986 | locus YER155C, strain BEM2 (second series), stronger effect = lower value 0.968 | locus YER155C, strain BEM2, stronger effect = lower value 0.999 | locus YER167W, strain BCK2, stronger effect = lower value 1 | locus YFR010W, strain ubp6, stronger effect = lower value 1 | locus YGL078C, strain dbp3, stronger effect = lower value 1.01 | locus YGL086W, strain mad1, stronger effect = lower value 1 | locus YGL167C, strain pmr1, stronger effect = lower value 0.998 | locus YGL173C, strain kem1, stronger effect = lower value 0.997 | locus YGL227W, strain vid30, stronger effect = lower value 0.987 | locus YGL240W, strain doc1, stronger effect = lower value 0.983 | locus YGL248W, strain PDE1, stronger effect = lower value 0.998 | locus YGL253W, strain hxk2, stronger effect = lower value 1 | locus YGR078C, strain PAC10, stronger effect = lower value 1.01 | locus YGR135W, strain pre9, stronger effect = lower value 1.02 | locus YGR229C, strain SMI1, stronger effect = lower value 0.974 | locus YGR252W, strain gcn5, stronger effect = lower value 0.98 | locus YHR013C, strain ard1, stronger effect = lower value 0.943 | locus YHR027C, strain rpn1, stronger effect = lower value 1 | locus YHR030C, strain SLT2, stronger effect = lower value 1 and 0.989 | locus YHR079C, strain IRE1 (second series), stronger effect = lower value 1.01 | locus YHR079C, strain IRE1, stronger effect = lower value 0.972 | locus YHR094C, strain hxt1, stronger effect = lower value 1 | locus YHR129C, strain ARP1, stronger effect = lower value 1.01 | locus YHR142W, strain chs7, stronger effect = lower value 1.01 | locus YHR200W, strain rpn10, stronger effect = lower value 1 | locus YIL066C, strain RNR3, stronger effect = lower value 1.01 | locus YIL073C, strain SPO22, stronger effect = lower value 1.06 | locus YIL125W, strain kgd1, stronger effect = lower value 1.01 | locus YIR030C, strain dcg1, stronger effect = lower value 1.02 | locus YJL092W, strain hpr5, stronger effect = lower value 1 | locus YJL095W, strain BCK1 (second series), stronger effect = lower value 0.995 | locus YJL095W, strain BCK1, stronger effect = lower value 1.02 and 0.978 | locus YJL115W, strain asf1, stronger effect = lower value 1 | locus YJL129C, strain trk1, stronger effect = lower value 0.998 | locus YJL134W, strain LCB3, stronger effect = lower value 0.997 | locus YJL154C, strain vps35, stronger effect = lower value 0.99 | locus YJL164C, strain tpk1, stronger effect = lower value 1.01 | locus YJL166W, strain qcr8, stronger effect = lower value 1 | locus YJL168C, strain set2, stronger effect = lower value 1.01 | locus YJL187C, strain SWE1 (second series), stronger effect = lower value 1.02 | locus YJL187C, strain SWE1, stronger effect = lower value 1.01 | locus YJR043C, strain POL32, stronger effect = lower value 1
